IDE inh: human IDE inhibitors in live cells, primary screen, fluorescence polarization, HEK cells, FAbetaB substrate | FAbetaB cleavage | inhibition, % at 5.59 µM | Insulin-degrading enzyme (Homo sapiens), P14735 | 0.41% of 320,000 active;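 active means percent inhibition above the average of all tested compounds plus 3 SD, set per screening campaign, cut at about 16% in these data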;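 further: IDE supplied by intact live HEK cells; FP after avidin binding of uncleaved biotin substrate so inhibition keeps polarization high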
Target sequence (P14735 whole entry, looked up): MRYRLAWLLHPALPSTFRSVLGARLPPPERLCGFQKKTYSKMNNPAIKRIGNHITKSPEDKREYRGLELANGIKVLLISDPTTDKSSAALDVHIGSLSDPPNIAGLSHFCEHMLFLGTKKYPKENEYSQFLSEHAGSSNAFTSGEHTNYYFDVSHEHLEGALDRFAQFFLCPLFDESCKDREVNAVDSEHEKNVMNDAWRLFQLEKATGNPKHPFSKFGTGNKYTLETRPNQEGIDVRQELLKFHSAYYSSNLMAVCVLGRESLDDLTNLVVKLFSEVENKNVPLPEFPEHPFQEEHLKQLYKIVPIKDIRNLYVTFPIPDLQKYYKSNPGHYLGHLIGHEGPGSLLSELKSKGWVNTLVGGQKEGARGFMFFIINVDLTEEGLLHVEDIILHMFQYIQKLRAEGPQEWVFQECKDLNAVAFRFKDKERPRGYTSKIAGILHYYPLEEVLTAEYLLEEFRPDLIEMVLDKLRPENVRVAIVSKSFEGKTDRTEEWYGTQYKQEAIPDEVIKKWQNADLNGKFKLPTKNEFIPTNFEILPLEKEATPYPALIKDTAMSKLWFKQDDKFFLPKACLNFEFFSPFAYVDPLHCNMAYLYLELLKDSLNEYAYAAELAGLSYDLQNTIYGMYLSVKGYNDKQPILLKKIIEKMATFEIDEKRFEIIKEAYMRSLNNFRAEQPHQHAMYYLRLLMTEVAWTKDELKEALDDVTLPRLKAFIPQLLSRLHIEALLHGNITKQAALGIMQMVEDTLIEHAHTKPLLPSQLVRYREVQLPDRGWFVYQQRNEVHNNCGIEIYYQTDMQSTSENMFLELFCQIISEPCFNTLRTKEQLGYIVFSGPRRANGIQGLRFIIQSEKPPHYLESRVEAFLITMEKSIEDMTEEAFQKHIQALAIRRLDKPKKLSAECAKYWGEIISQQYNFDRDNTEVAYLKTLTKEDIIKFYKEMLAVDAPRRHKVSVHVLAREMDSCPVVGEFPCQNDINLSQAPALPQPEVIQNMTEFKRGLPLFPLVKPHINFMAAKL
IDE act: human IDE activators in live cells, primary screen, fluorescence polarization, HEK cells, FAbeta-B substrate; Insulin-degrading enzyme (Homo sapiens), P14735; FAbeta-B cleavage; 0% vehicle, 100% cell-free pure enzyme wells; activation, % at 5.96 µM; 0.073% of 340,000 active; AID 493087, 2011;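 active means activation above the mean of all tested compounds plus 3 SD, set per screening campaign, cut at about 17% in these data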
CRFR2-BP antag: antagonists of CRF-BP/CRF-R2 complex, primary screen, cell-based, HEK293, calcium dye fluorescence, uHTS | CRF-induced calcium fluorescence | inhibition, % at 11.8 µM | 0.59% of 350,000 active | AID 588475, 2011;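 active means inhibition of the ligand-induced calcium signal above about 50% at the single tested concentration, limit read from the data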
CRFR2-BP ag: agonists of CRF-BP/CRF-R2 complex, primary screen, cell-based, HEK293, calcium dye fluorescence, uHTS. 0.46% of 350,000 active. AID 588473, 2011. calcium dye fluorescence (FLIPR); percent of saturating CRF peptide response. activation, % at 13.2 µM. CRF-binding protein / CRF receptor 2 complex (human);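 active means activation of at least 50%, plus an integration ratio under a set limit after plate pattern correction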
RTF Ca sens inh: cardiac RTF calcium sensitivity inhibitors, primary screen, biochemical, IANBD-TnC fluorescence, EC70 calcium; Troponin I, cardiac muscle (Homo sapiens) + Troponin T, cardiac muscle (Homo sapiens) + …; IANBD-labeled cardiac RTF, Ca2+ fluorescence; inhibition, % at 7.15 µM; 0.12% of 340,000 active;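 active means inhibition above the mean inhibition of all tested compounds plus 3 SD, cut at about 17% in these data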;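 further: assay run at fixed EC70 calcium of 1.6 mM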
cardiac RTF act: cardiac RTF calcium sensitivity activators, primary screen, biochemical, IANBD-TnC fluorescence, EC20 calcium; Troponin I, cardiac muscle (Homo sapiens) + Troponin T, cardiac muscle (Homo sapiens) + …; IANBD-labeled TnC RTF fluorescence at EC20 calcium; 0% EC20 calcium, 100% full calcium; activation, % at 7.2 µM; 0.24% of 340,000 active;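 active means activation above the mean over all tested compounds plus 3 SD, cut at about 30% in these data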;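 further: rise in fluorescence read as greater calcium sensitivity of cardiac thin filaments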
Numbers stand for hits. The list is not random: actives were taken first. Their share in the collection is about 1.5%.

`Cc1ccccc1CNC(=O)c1ccccc1N` gave IDE inh inactive, IDE act inactive, CRFR2-BP antag 55.0, CRFR2-BP ag inactive, RTF Ca sens inh inactive and cardiac RTF act inactive.
For CCSc1cc(N2CCCC2)nc(-c2ccc(C)cc2)n1 the results were IDE inh inactive, IDE act inactive, CRFR2-BP antag inactive, CRFR2-BP ag inactive, RTF Ca sens inh inactive and cardiac RTF act inactive.
Cc1cccc(N2CCN(C(=O)c3ccccc3SCC(=O)N3CCCC3)CC2)c1C was read as IDE inh inactive, IDE act inactive, CRFR2-BP antag inactive, CRFR2-BP ag inactive, RTF Ca sens inh inactive and cardiac RTF act inactive.
Screening COc1ccc2c(c1)OC[C@H]1[C@H]2N2C(=O)c3cc(OC)c(OC)cc3NC(=O)[C@@]2(C)[C@H]1c1ccccc1 returned IDE inh inactive, IDE act inactive, CRFR2-BP antag 65.2, CRFR2-BP ag inactive, RTF Ca sens inh inactive and cardiac RTF act inactive.
Screening COc1ccc2nc3ccccc3[n+]([O-])c2c1 returned IDE act inactive, CRFR2-BP antag inactive, CRFR2-BP ag 58.3, RTF Ca sens inh inactive and cardiac RTF act inactive.
Screening Cc1n[nH]c(=S)n(/N=C/c2cccs2)c1=O returned IDE inh inactive, IDE act inactive, CRFR2-BP antag 115, CRFR2-BP ag inactive, RTF Ca sens inh inactive and cardiac RTF act inactive.
`N#C/C(=N\Nc1cccc([N+](=O)[O-])c1)C(=O)c1ccc(Br)cc1` gave IDE inh inactive, IDE act inactive, CRFR2-BP antag 51.7, CRFR2-BP ag inactive, RTF Ca sens inh inactive and cardiac RTF act inactive.
`N#Cc1c(NC(=O)c2ccccc2)sc2c1CCCCC2` gave IDE inh inactive, IDE act inactive, CRFR2-BP antag inactive, CRFR2-BP ag inactive, RTF Ca sens inh inactive and cardiac RTF act inactive.
For Cc1ccc(S(=O)(=O)N2CCOCC2)cc1NC(=O)CNc1ccccc1N1CCCC1=O the results were IDE act inactive, CRFR2-BP antag inactive, CRFR2-BP ag inactive, RTF Ca sens inh inactive and cardiac RTF act inactive.
Screening CC12CCC3C(CCC4CC(O)CCC43C)C1CC(O)C2 (centres undefined) returned IDE act inactive, CRFR2-BP antag inactive, CRFR2-BP ag inactive, RTF Ca sens inh inactive and cardiac RTF act inactive.
Screening O=c1oc2ccccc2nc1/C=C(\O)c1ccccc1 returned IDE inh inactive, CRFR2-BP antag inactive and CRFR2-BP ag inactive.
Screening CCN(CC)C(=O)[C@H]1C[C@H](CC(=O)NC/C=C(\C)CCC=C(C)C)C(=O)N2CCc3c([nH]c4cc(CCC(=O)N(C)C)ccc34)[C@]12C returned IDE act inactive, CRFR2-BP antag 67, CRFR2-BP ag inactive, RTF Ca sens inh inactive and cardiac RTF act inactive.
`CC1(C)COCN1S(=O)(=O)c1ccc(C(=O)Nc2nnc(-c3ccc(Cl)s3)o2)cc1` gave IDE inh inactive, CRFR2-BP antag inactive and CRFR2-BP ag 90.
CCOC(=O)N1CCN(C(=O)c2ccc3nc(SCc4ccc(F)cc4)n(C)c3c2)CC1 was read as IDE inh inactive, IDE act inactive, CRFR2-BP antag 51, CRFR2-BP ag inactive, RTF Ca sens inh inactive and cardiac RTF act inactive.
For CCCOC(=O)c1ccc(Oc2cn[nH]c2-c2ccc(OCC)cc2O)cc1 the results were IDE inh inactive, IDE act inactive, CRFR2-BP antag 107, CRFR2-BP ag inactive, RTF Ca sens inh inactive and cardiac RTF act inactive.
`O=C(Nc1nnc(-c2ccccc2Cl)o1)c1ccc(S(=O)(=O)N2CCCCCC2)cc1` gave IDE inh inactive, CRFR2-BP antag inactive and CRFR2-BP ag 54.
Cc1ccc(OCc2cc(C(=O)N3CCCC(C)C3)no2)cn1 (centres undefined) was read as CRFR2-BP antag inactive and CRFR2-BP ag inactive.
Screening O=C(CNC(=O)c1ccc2ccccc2c1)NCc1ccc(F)cc1 returned IDE inh inactive, IDE act inactive, CRFR2-BP antag inactive, CRFR2-BP ag inactive, RTF Ca sens inh inactive and cardiac RTF act inactive.
`COC(=O)c1ccccc1Oc1cc(C(F)(F)F)nc(-c2ccccn2)n1` gave IDE inh inactive, IDE act inactive, CRFR2-BP antag inactive, CRFR2-BP ag inactive, RTF Ca sens inh inactive and cardiac RTF act inactive.
Screening CC(c1ccccc1)N1C(=O)c2ccc(C(=O)Nc3ccc(Br)cc3C(=O)O)cc2C1=O (centres undefined) returned IDE inh inactive, IDE act inactive, CRFR2-BP antag 59, CRFR2-BP ag inactive, RTF Ca sens inh inactive and cardiac RTF act inactive.
For CCOC(=O)C1CCCN(C2CC(=O)N(c3ccc(N4C(=O)CC(N5CCCC(C(=O)OCC)C5)C4=O)cc3)C2=O)C1 (centres undefined) the results were IDE inh inactive, IDE act inactive, CRFR2-BP antag inactive, CRFR2-BP ag inactive, RTF Ca sens inh inactive and cardiac RTF act inactive.
COc1ccc(NC(=O)C(=O)NNC(=O)c2cccs2)c(OC)c1 was read as IDE inh inactive, IDE act inactive, CRFR2-BP antag 74.8, CRFR2-BP ag inactive, RTF Ca sens inh inactive and cardiac RTF act inactive.
CCn1cc(S(=O)(=O)c2ccc(C)cc2)c(=O)c2cc(OC)ccc21 was read as IDE inh inactive, IDE act inactive, CRFR2-BP antag inactive, CRFR2-BP ag inactive, RTF Ca sens inh inactive and cardiac RTF act inactive.
CN1C(=CC=C2C=C(I)C(=O)C(I)=C2)C(C)(C)c2ccccc21 was read as IDE act inactive, CRFR2-BP antag inactive, CRFR2-BP ag inactive, RTF Ca sens inh inactive and cardiac RTF act 91.9.
For CN1CCN(c2ccc(NC(=O)COc3ccccc3)cc2Cl)CC1 the results were IDE act inactive, CRFR2-BP antag inactive, CRFR2-BP ag inactive, RTF Ca sens inh inactive and cardiac RTF act inactive.
CCOCCCn1c(SCC(=O)Nc2ccccc2)nc2ccccc2c1=O was read as IDE inh inactive, IDE act inactive, CRFR2-BP antag inactive, CRFR2-BP ag inactive, RTF Ca sens inh inactive and cardiac RTF act inactive.
For Cc1ccc(NC(=O)C2CCCN(C(=O)NCc3ccccc3)C2)c(C)c1 (centres undefined) the results were IDE inh inactive, IDE act inactive, CRFR2-BP antag inactive, CRFR2-BP ag inactive, RTF Ca sens inh inactive and cardiac RTF act inactive.

Screening data as filed in PubChem.
